In the library only some 6.9% were active in any assay of this set; here they are far more common.
Giardia killer = kills Giardia lamblia | Giardia lamblia trophozoite viability | activity change, % at 7.66 µM, hits read low | 340,000 compounds, 0.15% hits | AID 540267; in the data active = activity change below about -80%; inconclusive = between about -30% and that limit;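 note: parasites exposed to compound for two days anaerobically before the ATP read; % is set by controls: 0 for no effect and ±100 for the full control effect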
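Compounds were tested on trophozoites seeded at 100 cells/well and held 48 hrs at 37 deg C anaerobically. An ATP-based luminescent kit measured the remaining live cells.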
KB-V1 cytotox = kills drug-selected multidrug resistant KB-V1 cells. 400,000 compounds, 3.4% hits. Potency, µM (top dose mostly 46.1 µM), actives largely listed as cytotoxic. KB-V1 MDR cells viability, CellTiter-Glo, 72 h. AID 1347076; note: potency is the fitted concentration of half-maximal effect; % is set by controls: 0 for no effect and ±100 for the full control effect; nearly all actives have a fitted effect of over 60% in size
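Potencies derive from concentration-effect curves fitted to normalized luminescence (CellTiter-Glo) of KB-V1 cells treated for 72 h at 37 degrees C in phenol-red-free DMEM containing 10% FBS.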
KB-3-1 cytotox = KB-3-1 parental cell cytotoxicity | KB-3-1 viability, CellTiter-Glo ATP luminescence, 72 h | Potency, µM (highest dose often 46.1 µM), usual class: cytotoxic | 400,000 compounds, 1.4% hits; note: potency is the fitted concentration of half-maximal effect; % is set by controls: 0 for no effect and ±100 for the full control effect; nearly all actives have a fitted effect of over 60% in size
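Cytotoxicity measured as CellTiter-Glo luminescence after 72 h at 37 C. Compound titrations were pinned onto drug-naive KB-3-1 parental adenocarcinoma cells grown in DMEM with 10% FBS, and normalized data fitted to concentration-response curves.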
MCF10A rerep = inducers of DNA re-replication in MCF 10A breast cells; 350,000 compounds, 2.9% hits; MCF 10A DNA re-replication, Hoechst nuclear intensity, 48 h; Potency, µM (top dose mostly 46.1 µM), without a hit: at the top dose activity, positive = re-replication, hits mostly activators; note: potency is the fitted concentration of half-maximal effect; % of control where 0% means no effect; nearly all actives have a fitted effect of over 50% in size
S-ASM inh = inhibitors of human secretory acid sphingomyelinase; P17405; placental ASM, HMU-PC fluorogenic substrate, 60 min; Potency, µM (series often up to 57.5 µM), without a hit: at the highest dose activity change, negative = inhibition, usual class: inhibitors; 340,000 compounds, 0.006% hits; AID 504937; note: potency is the fitted concentration of half-maximal effect
Target sequence (P17405 47-631 limits assumed): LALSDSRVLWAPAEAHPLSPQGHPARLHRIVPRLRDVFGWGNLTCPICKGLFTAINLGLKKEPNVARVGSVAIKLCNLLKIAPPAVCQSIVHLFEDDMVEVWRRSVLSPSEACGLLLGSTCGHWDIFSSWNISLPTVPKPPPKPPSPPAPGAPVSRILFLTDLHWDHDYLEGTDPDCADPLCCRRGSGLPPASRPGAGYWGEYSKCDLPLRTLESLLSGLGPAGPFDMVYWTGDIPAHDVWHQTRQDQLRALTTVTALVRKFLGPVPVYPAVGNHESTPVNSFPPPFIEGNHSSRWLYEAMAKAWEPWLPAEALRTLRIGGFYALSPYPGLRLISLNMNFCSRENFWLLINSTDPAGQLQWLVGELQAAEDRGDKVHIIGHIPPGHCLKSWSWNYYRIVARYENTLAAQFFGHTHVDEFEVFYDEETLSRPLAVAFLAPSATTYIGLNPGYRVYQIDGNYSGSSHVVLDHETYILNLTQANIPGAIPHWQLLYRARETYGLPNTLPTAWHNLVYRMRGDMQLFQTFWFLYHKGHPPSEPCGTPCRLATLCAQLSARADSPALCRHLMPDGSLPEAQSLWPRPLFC
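HMU-PC0 cleavage (9 uM final) by human placental ASM, 60 min at 37 °C following 10 min compound exposure at RT; stopped at pH 10, fluorescence Ex 386/Em 447 nm.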
SW480 rerep = inducers of DNA re-replication in SW480 colon cancer cells; SW480 DNA re-replication, Hoechst DNA content imaging, 48 h; Potency, µM (doses to about 46.1 µM), without a hit: at the highest dose re-replication activation, actives largely listed as activators; 340,000 compounds, 1.8% hits; AID 624297; note: potency is the fitted concentration of half-maximal effect; % of control where 0% means no effect; nearly all actives have a fitted effect of over 55% in size
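Quantitative HTS format with DMSO vehicle controls; 48 hr drug incubation at 37 C, then 40 min Hoechst staining and scanning imager measurement at 405 nm excitation.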
* marks the source's active call; other numbers are inactive results; i = inactive; ? = inconclusive; nt = no result given; [ ] = remark or other dose. Unless noted, calls come from the whole dose curve; as a rule, active = well fitted curve in the direction sought with a large enough effect; inconclusive = small, poorly fitted or top-dose-only effect, or another doubt; inactive = no such curve, though single readings can be large; an effect the other way counts as inactive or inconclusive.

SMILES | Giardia killer | KB-V1 cytotox | KB-3-1 cytotox | MCF10A rerep | S-ASM inh | SW480 rerep
CN1CCN(C(=O)c2ccc(Cl)c(S(=O)(=O)N3CCCCC3)c2)CC1 | 8 | 15µM* | i | -2% | -5% | 4%
COc1cc2c(cc1OC)C(C)N(C(=O)c1c(C)noc1C)CC2 (configuration not stated) | -11 | ? | ? | 9.2µM* | -1% | ?
CC(C)c1ccc(NC(=O)Cn2c(=O)oc3cc(S(=O)(=O)N4CCCC4)ccc32)cc1 | nt | i | ? | nt | nt | nt
CCOC(=O)c1c(NC(=O)c2nc(SCC)ncc2Cl)sc2c1CCCC2 | nt | i | i | nt | nt | nt
COc1ccc(Cn2c(C)nc3c(c2=O)c2nc4ccccc4nc2n3Cc2ccco2)cc1 | 1 | ? | ? | 18µM* | 234% | 21µM*
CCN(CC)CCCNC(=O)C(C)n1nc(C)c2sc3ccccc3c2c1=O (configuration not stated) | -17 | i | i | -1% | -3% | -6%
COc1ccc(S(=O)(=O)N2c3cc(C)ccc3OCC2C(C)(C)C)cc1 (configuration not stated) | -16 | 5.2µM* | 5.8µM* | 2.6µM* | -5% | 5.8µM*
COc1ccc(C(=O)Nc2ccc(S(=O)(=O)N(Cc3ccccc3)c3ccccc3)cc2)cc1 | nt | 2.3µM* | i | nt | nt | nt
S=C(NCCCc1cnc[nH]1)NCCCN(CCc1ccccc1)c1ccc(Br)cn1 | -5 | i | ? | nt | nt | nt
Cc1cccc(NC(=O)Nc2nnc(N3CCCC3)s2)c1 | nt | i | i | nt | nt | nt
Cc1c(Cl)cccc1NC(=S)NCCc1ccc(Cl)cc1 | 12 | i | ? | 16% | -6% | 13µM*
CCc1cccc(C)c1NC(=O)c1cc(CN2CCCC2)on1 | nt | i | i | nt | nt | nt
COC(=O)C(Cc1ccc(O)cc1)NC(=O)CCOc1ccc(OC)cc1 (configuration not stated) | -21 | i | i | 6% | -2% | -8%
CC(=O)N1c2ccccc2N(Cc2ccc(C)cc2C)C(=O)C1(C)C | -1 | ? | 4.1µM* | 12µM* | -1% | 18µM*
COC(=O)c1c(C)[nH]c(C(=O)C(C)OC(=O)C2CC2)c1C (configuration not stated) | -14 | 12µM* | ? | 2% | 2% | 2%
CCCC(=O)NC(=S)Nc1cccc2c(O)cccc12 | -16 | i | i | -5% | -5% | ?
COc1ccc(N2CCN(C(=O)Cn3c(-c4cccs4)cc4ccccc43)CC2)cc1 | nt | i | i | nt | nt | nt
CCN1C=C(Cc2ccc(F)cc2)C2=C(C1)C(c1ccc(F)cc1)C(C#N)=C(N)O2 (configuration not stated) | 2 | 16µM* | ? | ? | 35% | ?
NC(=O)c1ccc(N=Cc2ccc([N+](=O)[O-])s2)cc1 | -14 | ? | ? | 15µM* | 5% | 3.3µM*
Cc1ccc(C)c(-n2cc(CNCCCn3cccn3)c(-c3ccccc3)n2)c1 | -4 | i | i | ? | -2% | 16µM*
Cn1c(C=O)c(C#Cc2ccccc2)c2ccccc21 | -10 | i | ? | 8.2µM* | 397% | ?
COc1ccc(-c2sc3ccc(N4CCOCC4)cc3c2-c2ccc(O)cc2)cc1 | -22 | ? | i | ? | -1% | -96%[9.22 µM]
CCN(CC)C(=O)CSc1nnc(-c2cc(-c3ccc(Cl)cc3)nc3ccccc23)o1 | -11 | i | i | 9% | 1% | 1%
O=C(CSCc1ccc(Cl)cc1)Nc1ccc(S(=O)(=O)N2CCCCCC2)cc1 | 0 | ? | i | 15% | -5% | -1%
Cc1cc(NC(=O)CSCc2nc(-c3cccc(F)c3)oc2C)no1 | -11 | i | i | 1% | -2% | -4%
SMILES | Giardia killer | KB-V1 cytotox | KB-3-1 cytotox | MCF10A rerep | S-ASM inh | SW480 rerep
Cc1cc(NCCN2CCOCC2)n2nc(C)c(-c3ccc(Cl)cc3)c2n1 | -15 | 23µM* | ? | -1% | -2% | 12%
COc1ccc(CCNC(=O)C2CCN(S(=O)(=O)N3CC(C)CC(C)C3)CC2)cc1OC (configuration not stated) | 24 | 21µM* | i | 5% | 1% | 5%
COc1ccc(NC(=O)Cn2c(=O)n(Cc3ccco3)c(=O)c3cc(OC)c(OC)cc32)cc1 | nt | ? | i | nt | nt | nt
CCN(CC)c1cc(C)c2cc(NC(=O)/C=C/c3ccccc3Cl)ccc2n1 | nt | i | 13µM* | nt | nt | nt
COc1ccc(/C=N/NC(=O)c2cc(-c3ccc4c(c3)OCO4)n[nH]2)cc1OC | 2 | i | i | -4% | 14% | 12%
CCc1ccc2occ(CC(=O)Nc3sc4c(c3C(=O)NCCOC)CCCC4)c2c1 | nt | i | i | nt | nt | nt
Cc1ccc(NC(=O)c2cc(=O)c3ccccc3o2)c(C)c1 | 3 | ? | i | -6% | 2% | -5%
Cc1nnc(NCc2ccc(F)cc2)c2c1nnn2Cc1ccccc1Cl | nt | i | i | nt | nt | nt
COc1ccc([C@H]2C[C@H](O)[C@@H](n3cc(C4CC4)nn3)CN2CC2CCCCC2)cc1 | nt | ? | i | nt | nt | nt
Cc1sc2c(c1C)c(=O)n(-c1ccc(Cl)cc1)c(=O)n2Cc1c(F)cccc1Cl | nt | i | i | nt | nt | nt
COc1cc(/C=C2\C=Cc3ccccc32)cc(OC)c1OC | nt | i | i | nt | nt | nt
CC(C)(C)[C@]1(O)CCN2CC3c4ccccc4CCc4cccc(c43)[C@@H]2C1 (some centres not stated) | nt | nt | nt | 27% | nt | 15%
CC[C@@H]1OC(=O)[C@H](C)[C@H](O[C@@H]2C[C@](C)(OC)[C@H](O)[C@H](C)O2)[C@H](C)[C@H](O[C@@H]2O[C@@H](C)C[C@@H](N(C)C)[C@@H]2O)[C@](C)(O)C[C@H](C)C(=NOCOCCOC)[C@H](C)[C@H](O)[C@]1(C)O | nt | nt | nt | -4%[20.6 µM] | nt | 1%[20.6 µM]
Cc1ccc(N=Cc2cc(Cl)cc(Cl)c2O)nc1 | -8 | i | i | ? | 49% | 18µM*
Cc1oc2ccc(OS(C)(=O)=O)cc2c1C(=O)OC(C)C | 12 | 13µM* | i | -11% | -1% | 1%
CN(C)c1ccc(C(C(=O)NCc2ccccc2)N(Cc2cccnc2)C(=O)c2snc(C(N)=O)c2N)cc1 (configuration not stated) | 10 | i | i | 21% | -2% | 5%
COC(=O)c1ccccc1NC(=O)CC(NCc1ccccc1)C(=O)O (configuration not stated) | -9 | i | i | 0% | -1% | 21µM*
CCCN1CCN(c2ncnc3c2nnn3Cc2ccccc2)CC1 | 26 | 16µM* | ? | ? | 3% | 21µM*
c1ccc2c(c1)ccn2-n1ccc2ccccc21 | nt | i | i | nt | nt | nt

Screens as filed in PubChem.
